# Entries with a potency or affinity are not part of this list.
# What was measured:
# [1] = system: Klebsiella pneumoniae; conditions: Concentration 32 ug.mL-1;; ASSAY_TEST Inhibition of Bacterial Growth; detection method Absorption (OD600); MEDIA CAMHB; plate type 384well; NBS; CORNING #3640; time 18 hr
# [2] = system: Candida albicans; conditions: Concentration 32 ug.mL-1; ASSAY_TEST Inhibition of Fungal Growth; detection method Absorption (OD530)
# [3] = system: Cryptococcus neoformans; conditions: Concentration 32 ug.mL-1; ASSAY_TEST Inhibition of Fungal Growth; detection method Resazurin; Absorption (OD600-OD570); plate type 384well; NBS; CORNING #3640
SMILES,Inhibition [1],Inhibition [2],Inhibition [3]
Cc1ccc(C)c(NC(=O)Cn2nc3c(Sc4ccccc4)nccn3c2=O)c1,3.53%,1.24%,-8.99%
CCc1nnc2c(=O)n(CC(=O)Nc3cc(Cl)ccc3Cl)c3ccccc3n12,6.11%,2.89%,-19.25%
COc1ccc(NC(=O)Cn2nc3c(Sc4ccccc4)nc4ccccc4n3c2=O)cc1Cl,5.63%,1.75%,-17.25%
COc1ccc(N(Cc2cccc(F)c2)S(=O)(=O)c2ccc3nncn3c2)cc1,25.01%,3.57%,-1.54%
O=c1c2sccc2n2c(=S)[nH]nc2n1CC1CCCO1 (configuration not stated),6.97%,-1.18%,-5.63%
O=C(Cn1nc2c(N3CCOCC3)nccn2c1=O)Nc1ccc(Cl)cc1F,19.61%,2.13%,-2.72%
CCOc1ccccc1NC(=O)Cn1nc2c(Sc3ccc(C)cc3C)nccn2c1=O,5.52%,-0.73%,-9.54%
Cc1ccc(NC(=O)CSc2nnc3n(CC4CCCO4)c(=O)c4sccc4n23)cc1F (configuration not stated),6.62%,-2.27%,-15.18%
Cc1ccc(-c2cc3c4nn(CC(=O)Nc5cccc(C)c5C)c(=O)n4ccn3n2)cc1C,14.55%,0.02%,-23.37%
COc1cc(OC)c(NC(=O)Cn2nc3c4c5c(sc4ncn3c2=O)CC(C)CC5)cc1Cl (configuration not stated),11.66%,3.55%,-23.25%
COc1cccc(Cn2nc3n(CCC(=O)NC4CCCCC4)c(=O)c4ccccc4n3c2=O)c1,9.79%,5.45%,-13.5%
COc1ccc(Cl)cc1NC(=O)Cn1nc2c3cc(-c4ccc(C)c(C)c4)nn3ccn2c1=O,-20.97%,12.28%,-11.29%
Cc1ccc(Cl)cc1NC(=O)CSc1nc2ccccc2n2c(C(C)C)nnc12,7.66%,11.96%,-19.47%
CCOC(=O)c1cccc(NC(=O)Cn2nc3c(Oc4cccc(C)c4C)nccn3c2=O)c1,-1.37%,-0.11%,-1.74%
Cc1ccc(-c2ccc3nn(CC(=O)Nc4ccc(C#N)cc4)c(=O)n3n2)cc1C,8.41%,3.47%,-12.02%
COc1ccc(-c2cc3c4nnc(SCC(=O)NCc5ccccc5)n4ccn3n2)cc1,-10.83%,19.83%,-19.87%
O=C(CSc1nnc2c(=O)n(-c3ccc(Br)cc3)ccn12)c1ccc(F)cc1,7.31%,5.26%,-8.48%
COc1ccccc1NC(=O)Cn1nc2c3cc(-c4ccc(C)c(C)c4)nn3ccn2c1=O,17.54%,-1.16%,-22.56%
COc1ccc(NC(=O)Cn2nc3c4cc(-c5ccc(C)c(C)c5)nn4ccn3c2=O)cc1,9.06%,19.37%,-31.22%
Cc1ccc(-c2ccc3nn(CC(=O)Nc4ccc(Cl)cc4F)c(=O)n3n2)cc1,13.29%,-0.74%,-20.92%
C=Cc1ccc(CSc2nnc3c(=O)n(-c4ccc(F)cc4)ccn23)cc1,9.66%,4.46%,-8.26%
CCCCOc1ccc(-c2cc3c4nnc(SCC(=O)Nc5c(C)cccc5CC)n4ccn3n2)cc1,-16.94%,-2.13%,-12.87%
COC(=O)c1cccc(NC(=O)Cn2nc3c(Sc4ccc(C)cc4C)nccn3c2=O)c1,13.86%,-2.57%,-30.13%
O=S(=O)(c1ccc2nncn2c1)N(Cc1ccccc1F)c1ccc2c(c1)OCO2,9.89%,1.66%,-6.91%
COc1cccc(Oc2nccn3c(=O)n(CC(=O)Nc4ccc5c(c4)OCCO5)nc23)c1,1.41%,7.65%,-9.22%

SMILES,Inhibition [1],Inhibition [2],Inhibition [3]
CCc1nnc2c(S(=O)(=O)N(Cc3cccc(Cl)c3)c3ccccc3)cccn12,-7.54%,2.13%,-7.64%
CCc1ccccc1Sc1nccn2c(=O)n(CC(=O)Nc3ccc(Br)cc3)nc12,22.46%,14.92%,-1.52%
CC(C)CCn1c(=O)c2sccc2n2c(=O)n(CC(=O)NC(C)C)nc12,5.25%,-0.52%,-18.15%
COc1ccccc1NC(=O)Cn1nc2c3cc(-c4ccc(Cl)cc4)nn3ccn2c1=O,7.17%,8.08%,-18.6%
Cc1ccc(-c2cc3c4nnc(CCC(=O)NCc5ccc(C(F)(F)F)cc5)n4ccn3n2)cc1C,10.93%,3.64%,-31.79%
Cc1ccc(NC(=O)CSc2nc3ccccc3n3c(C(C)C)nnc23)c(Cl)c1,0.92%,27.99%,-3.15%
Cc1cccc(NC(=O)Cn2nc3ccc(-c4ccc(C)c(C)c4)nn3c2=O)c1,-0.51%,-1.03%,-12.34%
CCc1ccccc1Sc1nccn2c(=O)n(CC(=O)N3CCN(c4ccccc4F)CC3)nc12,1.78%,4.04%,-15.46%
Cc1ccc(-n2ccn3c(SCC(=O)N4CCN(c5ccc(F)cc5)CC4)nnc3c2=O)cc1C,1.76%,0.36%,-5.04%
COc1ccc(-c2cc3c4nn(CC(=O)Nc5cc(C)cc(C)c5)c(=O)n4ccn3n2)cc1,9.4%,2.5%,-4.71%
CC1CCCN(c2nccn3c(=O)n(CC(=O)Nc4ccc(Br)cc4F)nc23)C1 (configuration not stated),5.81%,5.05%,-8.97%
COc1ccc(NC(=O)Cn2nc3c4cc(-c5cc(C)ccc5C)nn4ccn3c2=O)c(OC)c1,9.51%,3.64%,-9.3%
COc1ccc(CNC(=O)Cn2nc3c(Sc4ccc(C)cc4C)nccn3c2=O)cc1,6.84%,-0.37%,-7.66%
COc1cccc(-n2ccn3c(SCC(=O)Nc4ccc(OC)c(OC)c4)nnc3c2=O)c1,16.13%,5.16%,-5.69%
COc1ccc(NC(=O)c2ccc3nn(CC(=O)Nc4ccccc4C(F)(F)F)c(=O)n3c2)cc1,0.14%,5.37%,-8.24%
COc1ccc(Cl)cc1NC(=O)CSc1nc2ccccc2n2c(C(C)C)nnc12,-0.34%,58.61%,-12.46%
CCOc1ccc(-n2ccn3c(SCC(=O)Nc4cc(F)ccc4F)nnc3c2=O)cc1,6.4%,2.5%,-1.21%
Cc1c(Cl)cccc1NC(=O)Cn1nc2c(N3CCOCC3)nc3ccccc3n2c1=O,9.14%,0.17%,-24%
CCOc1ccc(-n2ccn3c(SC(CC)C(=O)Nc4cc(F)ccc4F)nnc3c2=O)cc1 (configuration not stated),11.22%,0.62%,-9.91%
Cc1ccc(-c2cc3c4nn(CC(=O)Nc5ccc(F)cc5Cl)c(=O)n4ccn3n2)cc1,2.7%,1.88%,-28.25%
COc1ccc(N(Cc2ccccc2F)S(=O)(=O)c2ccc3nnc(C)n3c2)cc1,4.15%,-0.01%,-2.71%
CCC(Sc1nnc2c(=O)n(-c3ccc(F)cc3)ccn12)C(=O)Nc1cc(OC)cc(OC)c1 (configuration not stated),12.14%,-0.61%,-13.06%
COC(=O)c1ccc(CN(c2cccc(C)c2)S(=O)(=O)c2cccn3c(C)nnc23)o1,9.19%,2.2%,-7.03%
Cc1nnc2ccc(S(=O)(=O)N(Cc3ccccc3F)c3ccc(F)c(F)c3)cn12,9.72%,2.36%,-9.63%
